Results as given in the supplement of paper PMC6555819.

test system: VDR:RXRa (NR concentration 270 nM, RXRa partner concentration 90 nM); experiment: PBM binding z-score (relative to random genomic background probes); higher = stronger binding; sequences stand for … in GC…GCGATTGACAGCGTAGAATGAAGG
Method: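 Protein-binding microarray (Agilent 4x180K custom design, double-stranded 60-nt probes: 5' GC cap, 34-nt variable region, 24-nt constant primer region; full probe sequence given). Purified or IVT nuclear receptor:RXRα heterodimers (3:1 NR:RXRα, mostly 270:90 nM) or homodimers were incubated for 1 h in PBS with 2% milk and no ligand, then detected with Alexa488 antibodies. Fluorescence from o1-orientation probes (~5 replicates averaged) was converted to z-scores against 500 random hg19 background probes. Variable regions are seed direct-repeat (DR0–DR5) sites, all their single-nucleotide variants and half-site ablations.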

Sequence	PBM binding z-score
TTACAAAGGTGAAAGGTCGTTGATGCACGCCTTG	4.35
TCGAGTAGGTTACGGGGGCATTCATGGATGAAGA	3.71
AATTCAGGGTCACTAGGCCAGAGTAGGTACGAAT	4.79
AGTCAAAGTTCAGCACGAGGTAACGTAAAGCACG	3.25
CGAACTAGGTCACCAGGACAGTGACGAGGTTGGA	2.13
CGTCCGAGGTCAATGCTAGGTCAGTGAAAGCATT	5.63
CGAACTAGGTCAGAACAGTACAGTGAAGGATGAT	0.879
TCGAGTAGGTAACGGGGGCATTCAGGGATGAAGA	3.38
CGATCTAGGTCACCAGGACAGTGAAGAGGTTGGA	1.76
CCGAGTAGGTTAGGAGGGGGCATTCAGTGCGAAT	4.91
CTCGAAAGGTCGGTTGAGGTCAGTATACGGATAA	6.09
CCGACTGGGGCAAAGGTTACCACACTCAGTACGA	1.81
GATACAGGGTCAGCTTGAGGCCAGAGTATGGAAA	3.33
ATATGTAGGTTCCATCCGGGTCATTCAGGCTATG	3.22
CCGAGTAGGTTACGAGGGGGCATTGAGTGCGAAT	6.16
CAAACTAGGTCACCGGAAGGTCATAGTCCGCATG	5.66
AGAGTGAGGTTACCAAAGATCAGGGAAACGCTTG	1.64
GGAACGGGGGCATTCGAGTTGATAGCATGGCGAT	5.52
CGAACTAGGTCAAAGTACAGTGAAAGGCGACGTA	1.84
ATCGAACGGTCGAGGTGAGTATAGAGAAAGGGAA	-0.335

Sequence	PBM binding z-score
CCGAGTAGGTTCCGAGGGGGCATTCAGTGCGAAT	4.09
CGAACTAGGTCAAAGGAAAGTGAAAGGCGACGTA	0.89
CAAACTAGGTCAAGAGGTCAAACTCCGCTTCCCG	6.49
CAAACTAGGTCACAGAGGTTAAAGTCCGTGCGTA	6.72
TTACCAAGGTGAAAGGTCGTTGAAGCACGCCTTG	3.42
ATCGAAAGGTCGAAGGTGAGTCTACCCACCCGAA	3.08
CTATGTAGCTTAAGGGGGTCATTCAGTTTGAAAG	6.4
CCGTGTAGGTTACGAGGGGGCATTCAGTGCGAAT	5.7
CGAACTTGGTCAAAGGACAGTGAAAGGCGACGTA	-0.101
ATACGTAGGTTATCGGGTCATTCAGTTTGCGCAT	5.06
CAAACTAGGTCAAAGGTCAACGTCGAGCCAACCA	6.69
CGTCCAAGGTCAGAGAGGTCAGTGACTGCCGAGT	7.27
GCTGCTAGGTTAACTGATGGTCAGCTAAAGCTCG	-0.182
TCGAGTAGGTTGCGGGGGCATTCAGGGATGAAGA	3.33
CCGAGTAGGTTACGGGGGGGCATTCAGTGCGAAT	5.49
TTACAAAGGTGAGCTGAGGTCGTTGATCCAACTC	5.58
ACTCGGAGGACAGAGGTCAGAGCTACGCCAGTGA	2.99
CCGACTGGGGCAAAGGTTACCATGCTCAGTACGA	1.64
TCGAGAAGGTTACGGGGGCATTCAGGGATGAAGA	4.82
ATATGTAGCTTAAGGGTCATTCAGGTTGGTTCGC	5.26
